Among the data in PubChem BioAssay AID1850 (Southern Research Specialized Biocontainment Screening …, 2009) are inhibition values, retold here.

In all, about 310,000 compounds went through this assay and about 1,000 (0.32%) were called active. These entries were drawn from the full list. Measured potencies and affinities stand elsewhere. A number with no mark means an inactive call. How the calls were made is not given here.

A short description of the experiment: Inhibition of PhoP regulon, Salmonella typhi GFP reporter cells, confirmation, 4 h (AID 1850).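 Further: 0% = induced wells with vehicle and 100% = uninduced wells.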 The conditions noted are these: Salmonella Typhi PhoP-promoter GFP reporter, fluorescence, at 50 µM, stronger effect = higher value.
By inhibition is commonly meant the relative decrease from the control value, in per cent. `COc1ccccc1C(=O)N1CCc2ccccc21`: the inhibition was -2.54%.
For `COCCN(C(=S)Nc1cc(C)cc(C)c1)C(C)c1cccnc1` (stereo not given) the value was -6.47%; for `O=C1c2ccccc2C(=O)N1OCc1ccccc1`, -23.3%.
For `COc1ccc(N(C)C(=O)CCC(=O)Nc2ccc3nc(N4CCOCC4)cc(C)c3c2)c(OC)c1` the value was -10.9%; for `CC(C)c1ccccc1OCC(=O)Nc1ccc2[nH]ncc2c1`, -2.28%.
As for `O=C1CC(c2ccccc2Cl)CC(O)=C1C=Nc1ccccc1` (stereo not given), the figure is -11%; as for `Cc1nc2ccccn2c1C(=O)N/N=C/c1ccccc1[N+](=O)[O-]`, 5.76%; as for `O=C(CNc1cccc([N+](=O)[O-])c1)N/N=C/c1ccc([N+](=O)[O-])o1`, 17.3%.
For `O=C(CCN1CCN(c2ccccc2)CC1)N/N=C/c1ccccc1O`, the inhibition is -12.1%.
For `O=C(Cc1ccccc1)N/N=C/c1ccc(-c2ccc([N+](=O)[O-])cc2)o1` the value was -11.9%; for `Cc1cc(C)cc(OCC(=O)N/N=C/c2ccc([N+](=O)[O-])o2)c1`, -6.8%; for `O=C(COc1ccccc1)N/N=C/c1ccc([N+](=O)[O-])o1`, 3.11%.
For `CC(=O)Nc1ccc(/C=N/NC(=O)CCN2CCN(c3ccccc3)CC2)cc1` the value was 3.88%; for `Cc1nc2ccccn2c1C(=O)N/N=C/c1ccc([N+](=O)[O-])cc1`, 2.94%; for `COc1cc(Nc2nc3ccccc3nc2NS(=O)(=O)c2ccc([N+](=O)[O-])cc2)cc(OC)c1OC`, 6.03%.
For the compound `CN(Cc1ccccc1)CC(O)COc1ccc(CNCCc2cccnc2)cc1` (stereo not given), the inhibition was 9.53%.
On to `Cc1ncc(CCl)c2c1OC(C)(C)OC2`, for which the inhibition is 5.02%.
Consider `COc1ccc(NC(=O)NCc2cccnc2)c(OC)c1`, for which the inhibition is -7.58%.
As for `O=C(Cc1ccccc1)Nc1nccs1`, the figure is -0.57%; as for `Cc1cc(OC(C)C(=O)N2C[C@H]3C[C@@H](C2)c2cccc(=O)n2C3)c2c(C)c(C)c(=O)oc2c1` (stereo not given in full), -6.28%; as for `CC(C)Cc1nnc(NC(=O)CCC(=O)N2CCN(c3ccccn3)CC2)s1`, -13%.
Regarding `O=[N+]([O-])c1cccnc1NCCc1c[nH]c2ccccc12`, the inhibition is -3.53%.
On to `Cc1cc(NC(=O)CSCC(=O)N2CCN(c3cccc(C(F)(F)F)c3)CC2)no1`, for which the inhibition was 6.28%.
For `O=C(N/N=C/C=C/c1ccccc1[N+](=O)[O-])c1cccs1` the value was -2.89%.
As for `O=C(N/N=C/c1ccc([N+](=O)[O-])o1)c1ccc2c(c1)OCO2`, the figure is 3.54%; as for `O=C(CN1CCCCCCC1)N/N=C/c1ccc([N+](=O)[O-])o1`, 8.07%.
For `CCOC(=O)N/N=C(\C)c1ccc(C)o1`, the inhibition was -8.47%.
For `CCCC(=O)Nc1ccc(C(=O)N/N=C/c2ccc([N+](=O)[O-])o2)cc1` the value was 14.4%; for `O=C(N/N=C/C=C/c1ccc([N+](=O)[O-])cc1)c1cccs1`, 6.74%.
In the case of `C/C(=N/NC(=O)C(O)(c1ccccc1)c1ccccc1)c1ccc([N+](=O)[O-])o1`, the inhibition was -14%.
Regarding `NC(=O)N/N=C/c1ccc([N+](=O)[O-])o1`, the inhibition was 1.06%.
On to `COc1ccc(C2C(C(C)=O)=C(O)C(=O)N2Cc2ccccc2)c(OC)c1` (stereo not given), for which the inhibition was -1.09%.
As for `Cc1ccc([C@@H]2[C@@H]3C(=O)N(C)C(=O)[C@@H]3[C@]3(Cc4ccccc4)C(=O)N(Cc4ccccn4)CC(=O)N23)o1`, the figure is 5.99%; as for `COc1ccccc1N1CCN(C2CCCN(C(=O)c3cc(C4CC4)on3)C2)CC1` (stereo not given), -1.91%.
Regarding `O=C(C[n+]1cc(-c2ccccc2)n2c1CCCCC2)c1ccc(Br)cc1`, the inhibition was -5.28%.
For `CCOC(=O)N1CCN(C(=O)c2cn(CC)c3ccc(S(=O)(=O)N4CC(C)CC(C)C4)cc3c2=O)CC1` (stereo not given), the inhibition was -8.02%.
Turning to `O=C(COC(=O)CCN=C1NS(=O)(=O)c2ccccc21)NC1CCCCCCC1`, the inhibition is 2.68%.
As for `COc1cccc(NC(=S)NC(=O)Cc2ccc(Cl)cc2)c1`, the inhibition was -3.77%.
Consider `COC(=O)N/N=C/c1ccc([N+](=O)[O-])o1`, for which the inhibition was 10.7%.
For `CCOC(=O)N/N=C/c1ccc(C)o1`, the inhibition is -0.31%.
As for `Cc1ccc2c(c1)C(=O)CC(O)(C(F)(F)F)O2` (stereo not given), the figure is -10.7%; as for `COc1ccc(OC(=O)c2cc3ccccc3o2)cc1`, 3.29%.
`O=C(Nc1ccccc1)c1ccc(OC(=O)c2cc3ccccc3o2)cc1`: the inhibition was 1.84%.
As for `CC(=O)Nc1cccc(C(=O)Nc2cccnc2)c1`, the figure is 5.55%.
Regarding `CC(=O)OCC1OC(n2cc(F)c(=O)[nH]c2=O)C(OC(C)=O)C1OC(C)=O` (stereo not given), the inhibition was -1.38%.
For `Nc1cn(C2OC(CO)C(O)C2O)c(=O)[nH]c1=O` (stereo not given) the value was 5.11%.
Take `COc1ccccc1N1CCN(c2ccc(Cl)nn2)CC1`: the inhibition was 8.78%.
As for `Cc1ccc(C(=O)N/C(=C\c2ccccc2)C(=O)NCCCn2ccnc2)cc1`, the figure is -1.23%; as for `NC1=NC[C@@H](Cc2ccc(O)cc2)N1CCc1cccc2ccccc12`, -7.1%.
For `NC1=NC[C@H](Cc2ccc(O)cc2)N1CCc1cccc(F)c1` the value was -13.5%; for `NC1=NC[C@@H](Cc2ccc(O)cc2)N1CCC12CC3CC(CC(C3)C1)C2`, -4.88%.
As for `NCCCC[C@H]1CN=C(N)N1CCC12CC3CC(CC(C3)C1)C2`, the figure is 27.2%; as for `COc1ccccc1N1CCN(C(=O)Cn2nc(C(F)(F)F)c3c2CCC3)CC1`, -10.5%; as for `COc1cccc(C(=O)Nc2ccc(NC(=O)Cc3ccccc3)cc2)c1`, -3.24%.
`CC(CC12CC3CC(CC(C3)C1)C2)NCc1ccccc1O` (stereo not given): the inhibition is 0.38%.
As to `CC(NCc1ccncc1)C12CC3CC(CC(C3)C1)C2` (stereo not given), the inhibition was 2.47%.
As to `NS(=O)(=O)c1cccc(NC(=O)CC23CC4CC(C2)CC(CC(=O)Nc2cccc(S(N)(=O)=O)c2)(C4)C3)c1`, the inhibition was 4.03%.
Consider `c1ccc(CNc2nc(-c3cccs3)nc3ccccc23)cc1`, for which the inhibition is -0.13%.
As to `c1ccc(-c2nc(NC3CCCC3)c3ccccc3n2)cc1`, the inhibition was 3.11%.
As for `c1ccc(CN2CCC(Nc3ncnc4sccc34)CC2)cc1`, the figure is -4.42%.
In the case of `c1ccc(CN2CCC(Nc3nc(-c4cccnc4)nc4ccccc34)CC2)cc1`, the inhibition was 1.57%.
For `O=C1N(CN2CCC3(CC2)OCCO3)c2ccccc2C12OCCCO2`, the inhibition is 1.71%.
For the compound `Cc1ccc(NC(=O)N2CCN(c3ncccc3C(F)(F)F)CC2)cc1`, the inhibition was 1.6%.
Regarding `C=CCNC(=O)C1CC(=O)N(c2ccc(OCc3ccccc3Cl)cc2)C1` (stereo not given), the inhibition is 0.85%.
`COc1ccc(C2NC(=O)Cc3cc(OC)c(OC)cc32)cc1OC` (stereo not given): the inhibition was -3.77%.
For the compound `Nc1ccc(C(=O)OCc2nc3c(ccc4ccccc43)[nH]2)cc1`, the inhibition is 0.78%.
In the case of `Cc1cccc(OCc2nc(C#N)c(NCCN(C)C)o2)c1`, the inhibition is -1.98%.
With `CN(C)CCNc1oc(COc2ccc(Cl)cc2)nc1C#N`, the inhibition is 8.61%.
For `Cc1ccc(S(=O)(=O)N2CCCC(C(=O)NCCc3ccc(S(N)(=O)=O)cc3)C2)cc1` (stereo not given) the value was -14.1%; for `COc1ccc(-c2cc(C(=O)N(C)Cc3ccccc3F)c3ccccc3n2)cc1OC`, -13.2%.
As for `CCCn1nnc(NC(=S)NC(=O)/C=C/c2ccco2)n1`, the figure is -16%; as for `CC1=NN(c2nc3ccccc3[nH]2)C(=O)/C1=C/N(C)C`, -13.6%.
For `Cc1nn(-c2nc3ccccc3[nH]2)c(=O)c2ccccc12` the value was -19.2%.
On to `CN1CC(C(=O)c2ccc(F)cc2)C(c2c(F)cccc2Cl)C1` (stereo not given), for which the inhibition is 7.43%.
Regarding `CCOC(=O)c1ccccc1NC(=O)CSc1nnc(C(C)C)n1CC`, the inhibition is 1.44%.
As to `CC(C)C[C@H](NC(=O)NCc1ccccc1Cl)C(=O)O`, the inhibition is 2.59%.
As for `Cc1ccc2c(c1)c1c(n2CC(O)CN2CCCCCC2)CCCC1` (stereo not given), the figure is -2.65%; as for `Cc1ccc2c(c1)c1c(n2CC(O)CNC(CO)(CO)CO)CCCC1` (stereo not given), -13.1%; as for `Cc1ccc2c(c1)c1c(n2CC(O)CNC2CCCC2)CCCC1` (stereo not given), 14.4%.
For the compound `Cc1ccc2c(c1)c1c(n2CC(O)CN2CCOCC2)CCCC1` (stereo not given), the inhibition is 5.45%.
For `Cc1cc(C(=O)COC(=O)c2ccc(N)cc2)c(C)n1-c1c(C)n(C)n(-c2ccccc2)c1=O`, the inhibition was -9.39%.
For `CSc1nc(N2CCOCC2)cc(N2CCOCC2)n1` the value was 2.38%; for `COc1ccc(Br)c(C(=O)NC2CCCC2)c1`, 2.12%.
`CCC(CC)C(=O)NCc1ccc(OC)cc1`: the inhibition was 22.8%.
For `O=C1CN(C(=O)/C=C/c2cccc(Cl)c2)c2ccccc2N1` the value was 8.09%; for `O=C(CS(=O)(=O)c1ccc(F)cc1)NCc1ccccc1`, -1.23%.
For `Cc1ccc(-c2nn(-c3ccccc3)cc2CSC(=N)N)cc1` the value was 17.4%; for `OCc1cn(-c2ccccc2)nc1-c1ccc(-c2nn(-c3ccccc3)cc2CO)cc1`, -10.8%; for `CNC(=O)NC(=O)COC(=O)c1ccccc1OCc1ccccc1`, 0.41%.
For `CC(=O)N1CCC(=NNc2ccnc3cc(Cl)ccc23)CC1` the value was 0.99%.
With `C/C(=N\Nc1cccc2cccnc12)c1ccc(N)cc1`, the inhibition is 10.3%.
For `CCOC(=O)N1CCN(c2ccnc3cc(Cl)ccc23)CC1` the value was -0.34%; for `C/C(=N/Nc1ccnc2cc(Cl)ccc12)c1ccc(O)cc1`, -22.6%; for `Oc1ccc(/C=N/Nc2ccnc3cc(Cl)ccc23)c(O)c1`, -3.01%.
For `Oc1ccc(Nc2ccnc3cc(Cl)ccc23)cc1` the value was -4.09%.
